Screens as filed in PubChem BioAssay.
Hits are enriched below; roughly 21% of the tested compounds scored in any of these assays.
Gal4-VP16 FLuc = inhibits Gal4-VP16 luciferase reporter, ROR gamma counter-screen; actives 3.5% (n = 310,000); Drosophila S2 Gal4-VP16 UAS-luciferase, luminescence, 20 h; Potency, µM (titrated, usually from 53.6 µM), for inactives: at the top dose activity, negative = inhibition, hits mostly inhibitors; AID 2546;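 also: Gal4-VP16 expression switched on by copper sulfate through the metallothionein promoter; potency is read from the fitted curve at half-maximal effect; nearly all actives have a fitted effect of over 50% in size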
TDP1 cell noCPT = qHTS for Inhibitors of human tyrosyl-DNA phosphodiesterase 1 (TDP1): qHTS in cells in absence of CPT | DT40 Tdp1-/- hTDP1 cells, no CPT, ATP luminescence, 48 h | Potency, µM (highest dose often 46.2 µM), for inactives: at the top dose activity change, negative = growth inhibition, usual class: inhibitors | actives 15% (n = 420,000) | AID 686978, 2013; also: potency is read from the fitted curve at half-maximal effect; nearly all actives have a fitted effect of over 55% in size
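Camptothecin absent (DMSO only). Human TDP1-complemented DT40 knockout cells, 400 cells/well, 37 °C for minimum 48 hr; ATP measured via CellTiter-Glo, 30 min dark incubation, luminescence.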
RORg inh = inhibitors of mouse ROR gamma transcriptional activity. P51450. Drosophila S2 Gal4-RORgamma UAS-luciferase reporter, 20 h. Potency, µM (top dose mostly 53.6 µM), without a hit: at the highest dose activity change, negative = inhibition, actives largely listed as inhibitors. actives 5.4% (n = 310,000). AID 2551; also: potency is read from the fitted curve at half-maximal effect; nearly all actives have a fitted effect of over 60% in size
Target sequence (P51450 whole entry, looked up, the tested form may be a part): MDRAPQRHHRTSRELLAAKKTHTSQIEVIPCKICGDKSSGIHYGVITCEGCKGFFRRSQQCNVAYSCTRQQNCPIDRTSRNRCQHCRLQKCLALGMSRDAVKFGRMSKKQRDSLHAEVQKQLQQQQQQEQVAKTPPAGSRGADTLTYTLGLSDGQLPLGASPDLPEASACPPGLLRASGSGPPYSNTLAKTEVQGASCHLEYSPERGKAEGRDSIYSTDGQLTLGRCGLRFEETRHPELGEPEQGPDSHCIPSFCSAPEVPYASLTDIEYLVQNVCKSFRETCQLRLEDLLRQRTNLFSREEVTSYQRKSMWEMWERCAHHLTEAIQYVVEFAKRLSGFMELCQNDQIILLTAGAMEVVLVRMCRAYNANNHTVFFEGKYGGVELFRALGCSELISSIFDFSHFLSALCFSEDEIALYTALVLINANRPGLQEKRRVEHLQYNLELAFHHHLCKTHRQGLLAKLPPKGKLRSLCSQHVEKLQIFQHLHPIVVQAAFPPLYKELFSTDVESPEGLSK
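Using a luciferase readout, inhibitors were identified by reduced reporter activity in Drosophila cells coexpressing a copper-inducible Gal4–ROR gamma fusion and UAS-driven Photinus luciferase, incubated 20 hr after 700 uM copper sulfate.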
ELG1 repair inh = blocks ELG1-dependent DNA repair in HEK293T cells; HEK293T ELG1-luciferase reporter, luminescence, 16 h; DNA damage induced by 5-fluorouridine; Potency, µM (highest dose often 46.1 µM), for inactives: top-dose activity change, negative = inhibition, hits mostly inhibitors; actives 2.3% (n = 330,000); also: potency is read from the fitted curve at half-maximal effect; nearly all actives have a fitted effect of over 55% in size
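HEK293T cells expressing luciferase-tagged ELG1 (2,000/well) received 5-Fluorouridine plus compound or DMSO for 16 hr at 37 °C. Luciferase was read by ONE-Glo luminescence after 30 min at room temperature.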
TDP1 cell CPT = growth inhibition of DT40 Tdp1-/-;hTDP1 cells with camptothecin (screen for TDP1 inhibitors) | chicken DT40 Tdp1-/-;hTDP1 cells + 20 nM CPT, ATP luminescence, 48 h | actives 12% (n = 420,000) | AID 686979 | Potency, µM (highest dose often 46.2 µM), for the others: at the top dose activity change, negative = growth inhibition, usual class: inhibitors; also: potency is read from the fitted curve at half-maximal effect; nearly all actives have a fitted effect of over 55% in size
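Cell growth measured by CellTiter-Glo luminescence after a minimum 48 h, 37 C compound exposure with 20 nM CPT in Tdp1-knockout DT40 cells stably expressing hTDP1, seeded 400/well; qHTS titration format.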
IL1B secr inh = inflammasome signaling inhibition, IL-1 beta readout; THP-1 LPS/ATP IL-1B secretion, AlphaLISA, 16 h; active compounds read low; activity change, % at 57.5 µM; actives 4.7% (n = 360,000); in the data active = activity change below about -50%; inconclusive = mostly about -30% to -49%
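Secreted IL-1B measured by AlphaLISA bead assay after 16 h compound exposure of THP-1 cells; compounds (final up to 57.5 uM) added 1 h before LPS (250 ng/mL) and ATP (1.25 mM) stimulation; lower signal means less secretion.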
Active calls of the source: *; [ ] = remark or other dose. Unless noted, calls follow the shape of the dose curve; as a rule, active = well fitted curve in the direction sought with a large enough effect; inconclusive = small, poorly fitted or top-dose-only effect, or another doubt; inactive = no such curve, though single readings can be large; an effect the other way counts as inactive or inconclusive. % is scaled to controls: 0 for no effect and ±100 for the full control effect.

Results for COc1cc(CN2CCC(Cc3ccccc3)CC2)cc([N+](=O)[O-])c1O ?
Gal4-VP16 FLuc: 4.4%; TDP1 cell noCPT: 17.0%; RORg inh: inconclusive; ELG1 repair inh: -7.4%; TDP1 cell CPT: 0.1%; IL1B secr inh: 19.5

How did [O-]/[N+](=C\c1ccccc1)c1ccccc1 do in these assays?
TDP1 cell noCPT: inconclusive; ELG1 repair inh: 0.5%; TDP1 cell CPT: inconclusive; IL1B secr inh: -1.0

How did CCC1=NN(C(=O)C(=O)Nc2ccccc2OC)C(O)(C(F)(F)F)C1 (stereo not drawn) do in these assays?
Gal4-VP16 FLuc: inconclusive; TDP1 cell noCPT: inconclusive; RORg inh: 12.6µM*; ELG1 repair inh: -5.0%; TDP1 cell CPT: -6.9%; IL1B secr inh: 44.8

What do the screens show for `CCOC(=O)c1cc2c(=O)n3ccccc3nc2n(C)c1=NC(=O)c1c(-c2ccccc2Cl)noc1C`?
TDP1 cell noCPT: -2.6%; TDP1 cell CPT: -14.4%

How did S=c1nc(C2CC2)[nH]c2ccccc12 do in these assays?
Gal4-VP16 FLuc: 5.62µM*; TDP1 cell noCPT: inconclusive; RORg inh: 3.55µM*; ELG1 repair inh: -6.6%; TDP1 cell CPT: inconclusive; IL1B secr inh: 23.6

How did C/C(=N\NC(=O)c1ccccc1)c1ccc(N2CCCCC2)cc1 do in these assays?
Gal4-VP16 FLuc: 12.8%; TDP1 cell noCPT: 0.2%; RORg inh: -8.4%; ELG1 repair inh: inconclusive; TDP1 cell CPT: -12.4%; IL1B secr inh: -7.5

How did C[C@@H]1CCCCO[C@@H](CN(C)C(=O)C2CCCCC2)[C@@H](C)CN([C@H](C)CO)C(=O)c2cc(NC(=O)NC3CCCCC3)ccc2O1 do in these assays?
TDP1 cell noCPT: inconclusive; TDP1 cell CPT: 23.1µM*; IL1B secr inh: -15.2

Results for Cc1cc(N/N=C/c2ccc(O)cc2)c2cccc(C)c2n1 ?
Gal4-VP16 FLuc: 17.8µM*; TDP1 cell noCPT: inconclusive; RORg inh: inconclusive; ELG1 repair inh: inconclusive; TDP1 cell CPT: inconclusive; IL1B secr inh: inconclusive

How did CC(C)c1ccc(NS(=O)(=O)c2ccc(Cl)nc2)cc1 do in these assays?
Gal4-VP16 FLuc: -20.3%; TDP1 cell noCPT: -28.6%; RORg inh: 7.0%; ELG1 repair inh: -3.2%; TDP1 cell CPT: -20.2%; IL1B secr inh: -3.5

How did CCCCOc1ccc(/C=C/C(=O)Nc2ccc(C(N)=O)cc2)cc1 do in these assays?
Gal4-VP16 FLuc: -1.6%; TDP1 cell noCPT: -6.8%; RORg inh: 3.9%; ELG1 repair inh: 21.8%; TDP1 cell CPT: -5.3%; IL1B secr inh: 11.7

What do the screens show for `O=C(NCc1nnc(SCc2ccc(F)cc2)n1-c1ccccc1)C12CC3CC(CC(C3)C1)C2`?
Gal4-VP16 FLuc: inconclusive; TDP1 cell noCPT: 5.8µM*; RORg inh: -2.7%; ELG1 repair inh: inconclusive; TDP1 cell CPT: 16.4µM*; IL1B secr inh: -79.1*

How did CSc1cccc(Nc2cc(C(=O)NCCc3ccc(Cl)cc3)c3ccccc3n2)c1 do in these assays?
TDP1 cell noCPT: 7.31µM*; TDP1 cell CPT: 4.61µM*

Results for Cc1ccc(S(=O)(=O)N(C)C)cc1NC(=O)COC(=O)Cc1ccccc1F ?
TDP1 cell noCPT: -1.2%; ELG1 repair inh: 1.3%; TDP1 cell CPT: -20.1%; IL1B secr inh: 5.1

What do the screens show for `Cc1cccc(C(C)n2nnc3ccccc32)c1O` (stereo not drawn)?
TDP1 cell noCPT: inconclusive; ELG1 repair inh: -5.6%; TDP1 cell CPT: 23.1µM*; IL1B secr inh: 31.8

Results for COCc1nnc(NC(=O)c2ccc(S(=O)(=O)N(C)Cc3ccccc3)cc2)o1 ?
Gal4-VP16 FLuc: 2.24µM*; TDP1 cell noCPT: inconclusive; RORg inh: 0.794µM*; ELG1 repair inh: inconclusive; TDP1 cell CPT: inconclusive; IL1B secr inh: 75.3

Results for Cc1cccc(N2CCN(C3C(=O)Nc4ccccc4-n4nnnc43)CC2)c1C (stereo not drawn) ?
TDP1 cell noCPT: 7.31µM*; TDP1 cell CPT: 11.6µM*; IL1B secr inh: 29.4

Results for N#Cc1nc(COc2ccc(Cl)cc2)oc1N1CCCCCC1 ?
Gal4-VP16 FLuc: -2.9%; TDP1 cell noCPT: -25.3%; RORg inh: inconclusive; ELG1 repair inh: -4.9%; TDP1 cell CPT: -9.4%; IL1B secr inh: -58.5*

Results for Cc1cccc(-n2c(SCC(=O)NCc3ccco3)nc3ccccc3c2=O)c1 ?
Gal4-VP16 FLuc: 1.5%; TDP1 cell noCPT: inconclusive; RORg inh: -1.1%; ELG1 repair inh: -20.0%; TDP1 cell CPT: 10.3µM*; IL1B secr inh: inconclusive

What do the screens show for `COCCNC(=O)C1(C)CCCN(C(=O)c2ccc(N(C)C)cc2)C1` (stereo not drawn)?
TDP1 cell noCPT: 4.5%; TDP1 cell CPT: -9.9%; IL1B secr inh: -17.1

How did COc1ccccc1NC(=O)C1CCN(c2cnccn2)CC1 do in these assays?
TDP1 cell noCPT: 5.5%; TDP1 cell CPT: -20.2%

How did COc1ccc(-c2csc(Nc3ccc(C)cn3)n2)cc1 do in these assays?
Gal4-VP16 FLuc: -10.7%; TDP1 cell noCPT: -26.9%; RORg inh: 2.5%; ELG1 repair inh: 4.0%; TDP1 cell CPT: -1.2%; IL1B secr inh: -67.5*

What do the screens show for `COC(=O)C1=C(C)[C@H](O)[C@@H](C)[C@](C)(c2cc(OC)c(C)c(OC)c2COc2ccccc2)O1`?
Gal4-VP16 FLuc: 1.6%; RORg inh: 20.1%

What do the screens show for `Clc1cccc(Cc2c(C3CCCCC3)nc3ccc(Br)cn23)c1`?
TDP1 cell noCPT: inconclusive; TDP1 cell CPT: 23.1µM*; IL1B secr inh: 20.2

Results for Cn1c(NCCOc2ccccc2Cl)nc2cc(-c3ccc(F)cc3)sc2c1=O ?
TDP1 cell noCPT: inconclusive; TDP1 cell CPT: inconclusive; IL1B secr inh: 0.5

How did C/C(Cn1nnc([N+](=O)[O-])n1)=N\NC(=O)c1ccc(C)cc1 do in these assays?
Gal4-VP16 FLuc: inconclusive; TDP1 cell noCPT: 14.6µM*; RORg inh: inconclusive; ELG1 repair inh: inconclusive; TDP1 cell CPT: 13µM*; IL1B secr inh: 40.8
